Data on twelve compounds can be found in the supplement of paper PMC3842684.

The experiment deals with P. falciparum NF54-pfs16-GFP late (IV-V) stage gametocytes. In words: relative % inhibition of viable gametocyte number; higher = more gametocytocidal. The note with it: 5 µM; stage: late (IV-V) gametocyte; incubation 72 h. The method, boiled down: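 NF54 pfs16-GFP gametocytes, magnet-isolated at early (I/IIa, day 2) or late (day 8) stage, were plated at 10% parasitaemia, 0.1% haematocrit in 384-well poly-D-lysine imaging plates with compound in duplicate at 5 or 0.5 µM. Plates were incubated 72 h at 37°C, 5% CO2, 5% O2, then overnight with MitoTracker Red. Confocal imaging counted elongated GFP objects with MitoTracker signal above cut-off as viable gametocytes. Relative inhibition was normalised to in-plate vehicle and positive-control wells.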
On to `Oc1ccc(C(=C(Cl)Cl)c2ccc(O)cc2)cc1`, for which the relative % inhibition was -7.57%. As for `O=C(CCc1ccco1)NC1CCN(CC2(c3ccc(Cl)cc3)CCC2)CC1`, the figure is 82.2%; as for `CN(N=O)C1=C(NC2CCCCC2)C(=O)c2ccccc2C1=O`, 38.1%; as for `CCOc1c(Cl)cc(CNC(C)C(O)c2ccccc2)cc1OC` (configuration not stated), 31.3%.

For the compound `CCOc1cc(CNC(C)C(O)c2ccccc2)cc(Cl)c1OCC` (configuration not stated), the relative % inhibition worked out at 74.4%.

For `Oc1ccc(Br)cc1CN1CCN(Cc2cccc(F)c2)CC1`, the relative % inhibition was 95.9%. As to `COc1cc(CNCCc2ccc(Cl)cc2)cc(OC)c1O`, the relative % inhibition came to 3.51%. As for `CCCc1cc(O)c2c3c(c(=O)oc2c1)CN(C)CC3`, the relative % inhibition came to 49.1%. As for `CCCCCCc1cc(O)c2c3c(c(=O)oc2c1)CCC(C)C3` (configuration not stated), the figure is 98.9%. As for `Oc1ccc(Br)cc1CN1CCN(Cc2ccc(Cl)cc2)CC1`, the relative % inhibition was determined as 31%. With `C=CC12CCN(CC1)C(C(O)c1ccnc3ccc(OC)cc13)C2` (configuration not stated) the figure was 36.1%. As for `COc1ccc(CN2CCN(Cc3ccccc3)CC2)c(O)c1`, the figure is 7.95%.
